Source: PubChem BioAssay AID1159580 (chemical genetic matrix, 2015)
Where “and” joins values, the source holds several entries; their conditions need not be identical. Equal entries are not always repeated. Hit rate of the full screen: of about 5,500 compounds, about 2,000 (36%) were called active. Roughly 18% stayed inconclusive and do not appear here. The list shows a part of the results. Values without a mark were called inactive. Cut-off read from the data, not from the text of the source: active = normalized growth mostly below about 0.91 (no sharp cut-off); inconclusive = no clear call, values can overlap the other calls; inactive = mostly above about 0.92.

Assay: chemical genetic growth profiling, strain panel (AID 1159580);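 note: tested at 20 µM; growth read once vehicle control cultures reached saturation at 30 °C; 1 = growth at the plate median or of vehicle wells; lower values mean less growth of the strain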
Conditions: S. cerevisiae deletion strains, growth OD

Q: What does the source list for `CCOc1nc2cccc(C(=O)OC(C)OC(=O)OC3CCCCC3)c2n1Cc1ccc(-c2ccccc2-c2nn[nH]n2)cc1` (configuration not stated)?
A: normalized growth (locus YAL013W, strain DEP1, active compounds read low): 1; normalized growth (locus YAL021C, strain ccr4, active compounds read low): 1; normalized growth (locus YAL026C, strain drs2, active compounds read low): 1.03; normalized growth (locus YAL030W, strain snc1, active compounds read low): 1.02; normalized growth (locus YBL061C, strain skt5, active compounds read low): 1.01; normalized growth (locus YBR009C, strain hhf1, active compounds read low): 0.998; normalized growth (locus YBR021W, strain FUR4, active compounds read low): 1.03; normalized growth (locus YBR023C, strain chs3, active compounds read low): 1.03; normalized growth (locus YBR171W, strain sec66, active compounds read low): 1.05; normalized growth (locus YBR229C, strain ROT2, active compounds read low): 0.996; normalized growth (locus YBR231C, strain swc5, active compounds read low): 1.01; normalized growth (locus YBR279W, strain paf1, active compounds read low): 1.02; normalized growth (locus YCL011C, strain gbp2, active compounds read low): 1.02; normalized growth (locus YCL016C, strain dcc1, active compounds read low): 1.01; normalized growth (locus YCL029C, strain bik1, active compounds read low): 1.01; normalized growth (locus YCL061C, strain MRC1, active compounds read low): 1.02; normalized growth (locus YCL069W, strain vba3, active compounds read low): 1.05; normalized growth (locus YCR088W, strain abp1, active compounds read low): 1.03; normalized growth (locus YDL005C, strain med2, active compounds read low): 1.03; normalized growth (locus YDL035C, strain GPR1, active compounds read low): 0.977; normalized growth (locus YDL040C, strain nat1, active compounds read low): 1.02; normalized growth (locus YDL074C, strain BRE1, active compounds read low): 0.96; normalized growth (locus YDL101C, strain DUN1, active compounds read low): 0.998; normalized growth (locus YDL134C, strain PPH21, active compounds read low): 1.01; normalized growth (locus YDL185W, strain tfp1, active compounds read low): 0.999; normalized growth (locus YDL192W, strain arf1, active compounds read low): 1; normalized growth (locus YDR001C, strain nth1, active compounds read low): 1.03; normalized growth (locus YDR069C, strain doa4, active compounds read low): 1.04; normalized growth (locus YDR101C, strain arx1, active compounds read low): 1; normalized growth (locus YDR137W, strain rgp1, active compounds read low): 0.824 (active); normalized growth (locus YDR150W, strain NUM1, active compounds read low): 1.01; normalized growth (locus YDR159W, strain sac3, active compounds read low): 1; normalized growth (locus YDR162C, strain NBP2, active compounds read low): 0.983; normalized growth (locus YDR195W, strain ref2): 0.994; normalized growth (locus YDR297W, strain sur2, active compounds read low): 0.994; normalized growth (locus YDR318W, strain mcm21, active compounds read low): 0.995; normalized growth (locus YDR334W, strain swr1, active compounds read low): 1.03; normalized growth (locus YDR335W, strain msn5, active compounds read low): 1.03; normalized growth (locus YDR388W, active compounds read low): 1; normalized growth (locus YDR392W, strain spt3, active compounds read low): 0.996; normalized growth (locus YDR502C, strain sam2, active compounds read low): 0.997; normalized growth (locus YEL003W, strain gim4, active compounds read low): 1.03; normalized growth (locus YEL037C, strain rad23, active compounds read low): 1.02; normalized growth (locus YEL061C, strain CIN8 (second series), active compounds read low): 1.02; normalized growth (locus YEL061C, strain CIN8, active compounds read low): 1; normalized growth (locus YER015W, strain faa2, active compounds read low): 1.02; normalized growth (locus YER016W, strain bim1, active compounds read low): 1.02; normalized growth (locus YER110C, active compounds read low): 0.997; normalized growth (locus YER111C, strain swi4, active compounds read low): 1.04; normalized growth (locus YER155C, strain BEM2 (second series), active compounds read low): 1.07; normalized growth (locus YER155C, strain BEM2, active compounds read low): 1.01; normalized growth (locus YER167W, strain BCK2, active compounds read low): 0.986; normalized growth (locus YFR010W, strain ubp6, active compounds read low): 1.04; normalized growth (locus YGL078C, strain dbp3, active compounds read low): 1.01; normalized growth (locus YGL086W, strain mad1, active compounds read low): 0.997; normalized growth (locus YGL167C, strain pmr1, active compounds read low): 1.03; normalized growth (locus YGL173C, strain kem1, active compounds read low): 1.03; normalized growth (locus YGL227W, strain vid30, active compounds read low): 1.02; normalized growth (locus YGL240W, strain doc1, active compounds read low): 1.02; normalized growth (locus YGL248W, strain PDE1, active compounds read low): 1.01; normalized growth (locus YGL253W, strain hxk2, active compounds read low): 1.04; normalized growth (locus YGR078C, strain PAC10, active compounds read low): 0.988; normalized growth (locus YGR135W, strain pre9, active compounds read low): 1; normalized growth (locus YGR229C, strain SMI1, active compounds read low): 0.851; normalized growth (locus YGR252W, strain gcn5, active compounds read low): 0.972; normalized growth (locus YHR013C, strain ard1, active compounds read low): 1.03; normalized growth (locus YHR027C, strain rpn1, active compounds read low): 1.01; normalized growth (locus YHR030C, strain SLT2, active compounds read low): 0.996 and 0.96; normalized growth (locus YHR079C, strain IRE1 (second series), active compounds read low): 0.996; normalized growth (locus YHR079C, strain IRE1, active compounds read low): 0.957; normalized growth (locus YHR094C, strain hxt1, active compounds read low): 0.995; normalized growth (locus YHR129C, strain ARP1, active compounds read low): 1.01; normalized growth (locus YHR142W, strain chs7, active compounds read low): 1.04; normalized growth (locus YHR200W, strain rpn10, active compounds read low): 0.998; normalized growth (locus YIL066C, strain RNR3, active compounds read low): 1.01; normalized growth (locus YIL073C, strain SPO22, active compounds read low): 1.07; normalized growth (locus YIL125W, strain kgd1, active compounds read low): 0.989; normalized growth (locus YIR030C, strain dcg1, active compounds read low): 0.996; normalized growth (locus YJL092W, strain hpr5, active compounds read low): 1.03; normalized growth (locus YJL095W, strain BCK1 (second series), active compounds read low): 1.01; normalized growth (locus YJL095W, strain BCK1, active compounds read low): 0.8 and 1.01; normalized growth (locus YJL115W, strain asf1, active compounds read low): 1.04; normalized growth (locus YJL129C, strain trk1, active compounds read low): 1.04; normalized growth (locus YJL134W, strain LCB3, active compounds read low): 1.01; normalized growth (locus YJL154C, strain vps35, active compounds read low): 1.03; normalized growth (locus YJL164C, strain tpk1, active compounds read low): 1.01; normalized growth (locus YJL166W, strain qcr8, active compounds read low): 1.01; normalized growth (locus YJL168C, strain set2, active compounds read low): 0.994; normalized growth (locus YJL187C, strain SWE1 (second series), active compounds read low): 0.997; normalized growth (locus YJL187C, strain SWE1, active compounds read low): 1.01; normalized growth (locus YJR043C, strain POL32, active compounds read low): 0.996; normalized growth (locus YJR066W, strain TOR1, active compounds read low): 0.93
